Assay outcomes from PubChem BioAssay.
This is a sample that favours compounds with a hit; in the whole collection about 19% have one here.
Pf growth 48h: Primary qHTS for delayed death inhibitors of the malarial parasite plastid, 48 hour incubation; Potency, µM (top dose mostly 28.7 µM), most hits filed as inhibitors; P. falciparum luciferase growth in erythrocytes, 48 h; 5.9% of 310,000 active
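Compounds are pin-transferred into medium, infected erythrocytes (2% hematocrit, 0.1% parasitemia final) are added, and plates sit one parasite generation at 37 C in 5% CO2. Detection reagent is then added and luminescence measured.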
Pf growth 96h: Primary qHTS for delayed death inhibitors of the malarial parasite plastid, 96 hour incubation; P. falciparum luciferase reporter growth, 96 h; Potency, µM (top dose mostly 28.7 µM), most hits filed as inhibitors; 6.9% of 320,000 active; AID 504834, 2011
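Delayed-death screen, second-generation endpoint: infected erythrocytes, 2% hematocrit, 0.05% parasitemia final; 96 hours at 37 C, 5% CO2; luciferase detection reagent; luminescence decrease equals reduced growth.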
LASV entry inh: qHTS for Inhibitors of binding or entry into cells for Lassa Virus. 1.2% of 300,000 active. Lassa virus pseudotype entry inhibition, cell reporter. Potency, µM (doses to about 37.9 µM), hits mostly inhibitors; calls by dose curve; tested in HEK293 cells; further: nearly all actives have a fitted effect of over 50% in size
CHX counter: Cycloheximide Counterscreen for Small Molecule Inhibitors of Shiga Toxin; cell reporter, cycloheximide protein synthesis inhibition counterscreen; max response, %; 12% of 300,000 active; in the data active means max response mostly above about 13%, no sharp cut-off; inactive means mostly below about 14%; further: read at 38.3 µM for the half of the compounds with a filed dose
Shiga inhibitor: A qHTS for Small Molecule Inhibitors of Shiga Toxin. 9.2% of 290,000 active. Vero cells, Shiga toxin protein synthesis inhibition reporter. inhibition, % at 38.7 µM. AID 2315, 2010; in the data active means inhibition mostly above about 28%, no sharp cut-off; inactive means mostly below about 43%
Marburg entry inh: qHTS for inhibitors of binding or entry into cells for Marburg Virus; Marburg virus pseudotyped entry inhibition, cell reporter; 1.8% of 300,000 active; Potency, µM (titrated, usually from 37.8 µM), hits mostly inhibitors; calls by dose curve; tested in HEK293 cells
Of the large screens only hits and unclear results are named; the others gave an inactive call; ! = repeats disagree. Unless noted, the call rests on the fitted dose curve; in most records, active means well fitted inhibition curve with a large enough effect; inconclusive means small, poorly fitted or top-dose-only effect, or another doubt; inactive means no such curve, though single readings can be large or run the other way.

CCOC(=O)N1CCN(Cc2nc(N)nc(Nc3ccc(OC)cc3)n2)CC1	none (no result: Pf growth 96h)
c1ccc2c(c1)OCC(C1=NCCN1)O2 (stereo not given)	Pf growth 48h inconclusive, Pf growth 96h 4.8µM!, LASV entry inh 2.6µM!, Marburg entry inh inconclusive
CCn1c(CCC(=O)O)nc2cc(S(=O)(=O)N3CCOCC3)ccc21	none (no result: Pf growth 48h, Pf growth 96h, CHX counter, Shiga inhibitor)
COc1ccc(C2=NN(C(=O)c3cccs3)C(c3ccccc3O)C2)cc1 (stereo not given)	Pf growth 48h 10µM, Pf growth 96h inconclusive, CHX counter 26 (no result: LASV entry inh, Marburg entry inh)
CC(=O)c1cccc(NC(=O)CNC(=O)c2sc3ccccc3c2Cl)c1	Pf growth 48h inconclusive, Marburg entry inh inconclusive (no result: CHX counter, Shiga inhibitor)
CSc1sc(C(=O)N2CCc3ccccc32)cc1S(=O)(=O)C(C)C	Pf growth 48h inconclusive, Pf growth 96h inconclusive
Cc1cc(C)cc(NC(=O)CCNS(=O)(=O)c2ccc3c(c2)oc(=O)n3C)c1	Pf growth 48h inconclusive, Pf growth 96h inconclusive
COc1ccc2cc(CCNC(=O)c3ccco3)c(=O)[nH]c2c1	Pf growth 96h inconclusive, CHX counter 58, Shiga inhibitor 95
CC(NC(=O)c1ccc2ccccc2n1)c1ccc(Br)cc1 (stereo not given)	Pf growth 96h inconclusive, LASV entry inh 5.62µM, Marburg entry inh inconclusive
COc1ccc(-c2cc3nc(-c4ccc(Br)cc4)cc(C(F)(F)F)n3n2)cc1	none (no result: Pf growth 48h, Pf growth 96h, CHX counter, Shiga inhibitor)
CCC1CCCCN1Cc1nc2c(c(=O)n(C)c(=O)n2C)n1Cc1ccccc1 (stereo not given)	Pf growth 48h inconclusive, Pf growth 96h 7.38µM (no result: LASV entry inh, Marburg entry inh)
CCn1ccc(C(=O)Nc2ccc(N(C)C(C)=O)cc2)n1	CHX counter 23, Shiga inhibitor 45, Marburg entry inh inconclusive
CCc1ccc(NC(=O)c2ccc3c(O)c(S(=O)(=O)c4ccc(Cl)cc4)c(=O)[nH]c3c2)cc1	none (no result: Pf growth 48h, Pf growth 96h, CHX counter, Shiga inhibitor, Marburg entry inh)
O=C(NCc1ccc2c(c1)OCO2)C1CCN(S(=O)(=O)c2ccc(F)cc2)CC1	Pf growth 96h inconclusive (no result: LASV entry inh, Marburg entry inh)
CC(C)C(=O)Nc1ccc(Nc2ccccc2)cc1	CHX counter 17
CCOC(=O)CC1=NS(=O)(=O)c2ccccc2N1	none
CCOC(=O)N1CCN(C(=O)CN2C(=O)COc3ccc(S(=O)(=O)N4CCOCC4)cc32)CC1	none (no result: LASV entry inh, Marburg entry inh)
COc1ccc(S(=O)(=O)N(Cc2ccccc2)c2ccccc2C(=O)Nc2ccccc2C(=O)NCc2ccco2)cc1	Pf growth 48h 13µM, Marburg entry inh inconclusive
CC(=O)n1cc([C@H]2C=C(C(=O)N3CCN(Cc4ccccc4)CC3)O[C@@H](OCCCCO)C2)c2ccccc21	Pf growth 48h inconclusive, Pf growth 96h 5.2µM (no result: LASV entry inh, Marburg entry inh)
NC(=O)Cc1ccc(C(=O)c2ccc(F)cc2)s1	CHX counter 25.4
O=C1O/C(=C/c2ccccc2)c2ccccc21	CHX counter 65.1, Shiga inhibitor active
COc1ccc(N2CCn3c2nc2c3c(=O)n(CCCc3ccccc3)c(=O)n2C)c(OC)c1	Pf growth 48h inconclusive, Pf growth 96h inconclusive, LASV entry inh inconclusive, Marburg entry inh inconclusive
Cc1ccc2c(Cl)c(C(=O)Nc3cc(C)on3)sc2c1	CHX counter 31, Shiga inhibitor 78, Marburg entry inh inconclusive (no result: Pf growth 48h)
CCCCOc1ccc(NC(=O)c2cnc(C)cn2)cc1	Pf growth 96h inconclusive, CHX counter 13 (no result: Pf growth 48h)
CCCCCCn1c(N2CCN(c3ccccc3)CC2)nc2c1c(=O)n(C)c(=O)n2C	Pf growth 48h 6.57µM, LASV entry inh inconclusive, Marburg entry inh inconclusive (no result: Pf growth 96h)
COc1ccccc1CNC(=O)CCc1c(C)nn(-c2ccc(N3CCOCC3)nn2)c1C	none (no result: Pf growth 48h, Pf growth 96h, CHX counter, Shiga inhibitor, Marburg entry inh)
Nc1ccc(-c2nc(-c3ccccc3)nc3ccccc23)cc1	none (no result: LASV entry inh, Marburg entry inh)
COc1cc(C(=O)NCC2CCCCC2)cc(OC)c1OC	Pf growth 48h inconclusive, Pf growth 96h inconclusive
CCCCNC(C(=O)Nc1ccc(Cl)c([N+](=O)[O-])c1)c1ccccc1 (stereo not given)	Pf growth 48h inconclusive, Pf growth 96h 11.7µM
COCCCNC(=O)C1CCN(c2nc3ccc(Cl)cc3[nH]2)CC1	none (no result: Pf growth 48h, Pf growth 96h, CHX counter, Shiga inhibitor, Marburg entry inh)
COc1ccccc1NCC(=O)c1ccc(Cl)cc1	none
O=C(CSc1nc2ccccc2s1)CSc1nc2ccccc2s1	none (no result: Pf growth 96h)
CC(=O)Nc1ccc(S(=O)(=O)Nc2ccc([N+](=O)[O-])cc2)cc1	none (no result: LASV entry inh, CHX counter, Shiga inhibitor, Marburg entry inh)
CCN(CC)S(=O)(=O)c1ccc(C(=O)Nc2nnc(-c3ccco3)o2)cc1	Pf growth 48h inconclusive, Pf growth 96h inconclusive (no result: LASV entry inh, Marburg entry inh)
O=C1/C(=C/C=C/c2ccccc2)Oc2c1ccc(O)c2CN1CCN(CCO)CC1	Pf growth 48h inconclusive, Pf growth 96h inconclusive (no result: LASV entry inh, Marburg entry inh)
COc1ccccc1N/C(N)=N/c1nc(CSc2ccc(C)cc2)cc(=O)[nH]1	Pf growth 96h inconclusive, Marburg entry inh inconclusive
CCn1ccc(C(=O)Nc2ccccc2SC)n1	LASV entry inh inconclusive, CHX counter 33, Shiga inhibitor 88, Marburg entry inh inconclusive
Cc1nc(N2CCN(C(=O)c3ccco3)CC2)c2oc3ccccc3c2n1	Pf growth 48h inconclusive, Pf growth 96h inconclusive, LASV entry inh inconclusive, Marburg entry inh inconclusive
COc1ccc(CNC(=S)Nc2ccccc2F)cc1	none (no result: LASV entry inh, Marburg entry inh)
CCC(CC)C(=O)Nc1ccc(Nc2ccccc2)cc1	LASV entry inh inconclusive, CHX counter 19
COc1ccc(Cc2nc3ccc(C(=O)N4CCCN(C=O)CC4)cc3o2)cc1	none (no result: LASV entry inh, Marburg entry inh)
Cc1ccc2cc(CCNC(=O)c3ccco3)c(=O)[nH]c2c1C	CHX counter 61, Shiga inhibitor active, Marburg entry inh inconclusive
O=C(COC(=O)c1cccc(NC(=O)c2ccc(Br)cc2)c1)c1ccc(Cl)cc1	none (no result: Pf growth 48h, Pf growth 96h, CHX counter, Shiga inhibitor)
CCCCCCC(=O)N(O)C1CC(=O)N(c2ccc(Cl)cc2)C1=O (stereo not given)	Pf growth 48h 4.1µM, Pf growth 96h 10µM
CCn1c(NCc2cc(Br)ccc2NS(=O)(=O)c2ccc(C)cc2)nc2ccccc21	Pf growth 48h inconclusive, Pf growth 96h 4.7µM, LASV entry inh inconclusive, Marburg entry inh inconclusive
CCn1cc(C2=NC(CC(C)C)CO2)c2ccccc21 (stereo not given)	CHX counter 22
COc1ccc(CNC(=O)C(C)N=C2NS(=O)(=O)c3ccccc32)cc1OC (stereo not given)	none
COc1ccc(NC(=O)Nc2ccc(Br)cn2)cc1	Shiga inhibitor 77 (no result: LASV entry inh, Marburg entry inh)
CCn1ccc(C(=O)Nc2ccc3c(c2)CCC3)n1	Shiga inhibitor 113 (no result: LASV entry inh, Marburg entry inh)
Cc1cc(C(=O)COc2cccc(-n3cnnn3)c2)c(C)n1-c1ccccc1	Pf growth 48h inconclusive, LASV entry inh inconclusive, CHX counter 16.5
